Active and inactive are the calls of the source.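 The calls were made as follows: active = compounds lowering luciferase light whose fitted half-effect concentration is at most twice the top tested dose; inconclusive = flat curve with 30 to 70% inhibition, or poor fit; inactive = the rest.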
Test: luciferase signal loss, tTA control fusion, HeLa F-luc tTA cells, dry powder, counter-screen for HIV Env fusion inhibitor project, dose response (AID 687021)
Settings: luciferase luminescence counterscreen; series mostly up to 35 µM

| Compound | outcome |
| --- | --- |
| CCCn1nc(C(=O)Nc2ccc3nc(N4CCOCC4)sc3c2)ccc1=O | inactive |
| CCOc1ccc(C(=O)C2CCN(CC(=O)Nc3ccccc3N3CCOCC3)CC2)cc1 | inactive |
| CCOc1ccc(OCC)c(S(=O)(=O)NCc2ccncc2)c1 | inactive |
| Cc1noc(C)c1S(=O)(=O)Nc1cccc2c1O[C@H](CN(C)Cc1ccc(C(F)(F)F)cc1)[C@@H](C)CN([C@H](C)CO)C2=O | inactive |
| CCOc1ccc(S(=O)(=O)NCc2ccccn2)cc1 | inactive |
| CCCNC(=O)N1[C@H](C#N)[C@H](c2ccc(-c3cccnc3)cc2)[C@@H]1CO | inactive |
| Cc1ccc2c(CN3CCN(S(=O)(=O)c4ccc5c(c4)OCCO5)CC3)cc(=O)oc2c1C | inactive |
| COc1ccccc1CCNCc1ccc(OC)c(OCc2ccccc2)c1 | inactive |
| CCCOc1ccc(S(=O)(=O)NCc2cccnc2)cc1 | inactive |
| CCOc1ccc(S(=O)(=O)NC(C)c2ccncc2)cc1 (configuration not stated) | inactive |
| CC1(C)CC(NC(=O)C(=O)Nc2ccc(Cl)cc2)CC(C)(C)N1 | inactive |
| C[C@@H]1CN([C@H](C)CO)C(=O)c2cccc(NC(=O)C3CCCCC3)c2O[C@H]1CN(C)Cc1ccccc1 | inactive |
| Cc1oc(-c2ccc(Cl)cc2)nc1CN1CCCC(C(=O)NCc2cccnc2)C1 (configuration not stated) | inactive |
| CCOc1ccc(S(=O)(=O)NCc2ccncc2)cc1 | inactive |
| Cc1noc(C)c1S(=O)(=O)Nc1cccc2c1O[C@@H](CN(C)Cc1ccc(C(F)(F)F)cc1)[C@H](C)CN([C@@H](C)CO)C2=O | inactive |
| CCCOc1ccc(S(=O)(=O)NCc2ccncc2)c2ccccc12 | inactive |
| COc1ccc2c(c1)[nH]c1c(N3CCN(Cc4ccc5c(c4)OCO5)CC3)ncnc12 | inactive |
| Cc1ccc(-c2nnc3ccc4c(C(F)(F)F)cc(C(F)(F)F)nc4n23)cc1 | inactive |
| CCOc1ccc(S(=O)(=O)NCc2ccncc2)cc1Cl | inactive |
| C[C@@H]1CN([C@H](C)CO)C(=O)c2cccc(NS(=O)(=O)c3ccc(Cl)cc3)c2O[C@@H]1CN(C)Cc1ccc(Cl)c(Cl)c1 | inactive |
| CC(=O)Nc1ccc(NC(=O)CN(c2ccc(C34CC5CC(CC(C5)C3)C4)cc2)S(C)(=O)=O)cc1 | inactive |
| O=C(CCc1ccc(S(=O)(=O)N2CCOCC2)cc1)Nc1nc(COc2ccccc2)cs1 | inactive |

Source: PubChem BioAssay AID687021 (Broad Institute, 2013)
